Assay results from PubChem BioAssay (NCI).
This is part of a sample that, as a whole, favours compounds with a hit. Of some 83,000 tested, about 20% had one in any assay.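 48-hour exposure, single concentration, 96-well plates; percent growth endpoint where 0 means no net growth. Active: below 10.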 Activity calls are given as the source filed them.

Legend:
Experiment in all cases: NCI-60 one-dose screen, 48 h (100 = growth as untreated, 0 = no growth, -100 = all killed)
Details in all cases: 10 µM unless noted
T-47D breast = system: T-47D breast
BT-549 breast = system: BT-549 breast
MDA-MB-435 melanoma = system: MDA-MB-435 melanoma
SW-620 colon = system: SW-620 colon
MCF7 breast = system: MCF7 breast
HCT-116 colon = system: HCT-116 colon
HCC-2998 colon = system: HCC-2998 colon
KM12 colon = system: KM12 colon

Measured: growth

CN1C(=O)/C(=C/c2ccc(C(=O)Nc3ncc(Cc4ccc(F)cc4)s3)cc2)SC1=S
inactive: T-47D breast 34.5% | BT-549 breast 54.9% | SW-620 colon 28.8% | MCF7 breast 46.8% | HCT-116 colon 32.6% | HCC-2998 colon 41.1% | KM12 colon 15.6%
active: MDA-MB-435 melanoma -36.3%

Cc1ccc(/C=C(\C#N)C(=O)Nc2ncc(Cc3cc(Cl)ccc3Cl)s2)o1
inactive: T-47D breast 51.1% | BT-549 breast 65.4% | MDA-MB-435 melanoma 30.4% | SW-620 colon 53.4% | MCF7 breast 49.6% | HCT-116 colon 54.4% | HCC-2998 colon 29.7% | KM12 colon 27%

Cc1nc2sc(C(=O)Nc3cccc(Cl)c3)c(N)c2cc1C(O)c1ccccc1 (stereo not drawn)
active: MDA-MB-435 melanoma 5.16%
inactive: T-47D breast 50.6% | BT-549 breast 52.6% | SW-620 colon 33.1% | MCF7 breast 21.9% | HCT-116 colon 13.9% | HCC-2998 colon 17.8% | KM12 colon 18.3%

N=c1sc(Cc2cc(Cl)ccc2Cl)cn1CC(=O)c1ccccc1
active: MDA-MB-435 melanoma -41.5%
inactive: T-47D breast 38.3% | BT-549 breast 68.8% | SW-620 colon 21.2% | MCF7 breast 32.3% | HCT-116 colon 26.1% | HCC-2998 colon 31.6% | KM12 colon 16.1%

O=C(Nc1cccc(NC(=O)C2CCCCC2)c1)c1ccccn1
inactive: T-47D breast 95.7% | BT-549 breast 102% | MDA-MB-435 melanoma 102% | SW-620 colon 115% | MCF7 breast 86.4% | HCT-116 colon 93.6% | HCC-2998 colon 87.4% | KM12 colon 98.6%

Cc1ccc2[nH]c(=O)c3c(c2c1)OC(N)=C(C#N)C31C(=O)c2cccc3cccc1c23 (stereo not drawn)
inactive: T-47D breast 85.8% | BT-549 breast 102% | MDA-MB-435 melanoma 97.6% | SW-620 colon 101% | MCF7 breast 88.2% | HCT-116 colon 101% | HCC-2998 colon 106% | KM12 colon 94.4%

O=C(CBr)CN1C(=O)c2ccccc2C1=O
inactive: T-47D breast 93.9% | BT-549 breast 111% | MDA-MB-435 melanoma 103% | SW-620 colon 109% | MCF7 breast 97.7% | HCT-116 colon 102% | HCC-2998 colon 98.8% | KM12 colon 97.6%

Cc1c2cc[nH]c(=O)c2c(C)c2c1[nH]c1ccc(OC(=O)c3ccccc3)cc12
inactive: T-47D breast 10.3% | BT-549 breast 40.8% | MDA-MB-435 melanoma 28% | SW-620 colon 28% | MCF7 breast 20.3% | HCT-116 colon 22.7% | HCC-2998 colon 57.7% | KM12 colon 39%

COc1cc(C2=NN(C(C)=O)C(c3ccc(N(C)C)cc3)C2)cc(OC)c1OC (stereo not drawn)
inactive: T-47D breast 86.6% | BT-549 breast 94.4% | MDA-MB-435 melanoma 94.9% | SW-620 colon 94.9% | MCF7 breast 93.1% | HCT-116 colon 86.9% | HCC-2998 colon 102% | KM12 colon 95.4%

N#C/C(=C\c1ccc(Cl)cc1Cl)C(=O)Nc1ncc(Cc2ccc(Cl)c(Cl)c2)s1
inactive: T-47D breast 58.5% | BT-549 breast 111% | MDA-MB-435 melanoma 60.8% | SW-620 colon 62.6% | MCF7 breast 84% | HCT-116 colon 78.5% | HCC-2998 colon 87% | KM12 colon 80.1%

CCCCN1C(=O)/C(=c2\sc3n(c2=O)NC2C(N=3)N(CC)C(=O)N2CC)c2ccccc21 (stereo not drawn)
active: MDA-MB-435 melanoma -41.6%
inactive: T-47D breast 18.7% | BT-549 breast 73.4% | SW-620 colon 36.2% | MCF7 breast 25% | HCT-116 colon 13.1% | HCC-2998 colon 64.1% | KM12 colon 20.3%

CCCCCCNc1nc(NCCCCCC)c2[nH]c(NCCCCCC)nc2n1
active: HCT-116 colon -35%
inactive: T-47D breast 33.3% | BT-549 breast 71.6% | MDA-MB-435 melanoma 67.5% | SW-620 colon 16.3% | MCF7 breast 20.9% | HCC-2998 colon 46.6% | KM12 colon 50.8%

CC(=O)c1cc(-c2ccccc2N)n(-c2ccc3c(c2)OCO3)c1C
inactive: T-47D breast 71% | SW-620 colon 29.2% | MCF7 breast 14.8% | HCC-2998 colon 15.8%
active: BT-549 breast 1.13% | MDA-MB-435 melanoma -43.6% | HCT-116 colon 6.22% | KM12 colon 5.16%

COC(=O)C1=C(C)NC(C)=C(C(=O)OCC(C)C)C1c1ccccc1[N+](=O)[O-] (stereo not drawn)
inactive: T-47D breast 56.1% | BT-549 breast 59.5% | MDA-MB-435 melanoma 54.8% | SW-620 colon 29.4% | MCF7 breast 72.7% | HCT-116 colon 30.1% | HCC-2998 colon 83.5% | KM12 colon 27.4%

CCn1cc(CNc2ccc(C(=O)Nc3cc4cc(OC)c(OC)cc4c(C)n3)cc2)c(C)n1
inactive: MDA-MB-435 melanoma 48.4% | SW-620 colon 59.9% | MCF7 breast 30% | HCT-116 colon 25.4% | HCC-2998 colon 62.2% | KM12 colon 23%
active: T-47D breast -15.4% | BT-549 breast -4.64%

CN1CCN(c2ccc(NC(=O)c3cncnc3Nc3ccc4c(ccn4Cc4cccc(F)c4)c3)cc2)CC1
active: MDA-MB-435 melanoma -79.7% | SW-620 colon 5.18%
inactive: T-47D breast 48.8% | BT-549 breast 85.6% | MCF7 breast 12.8% | HCT-116 colon 13.1% | HCC-2998 colon 61.6% | KM12 colon 46.7%

COc1ccc(C(O)c2cc3c(N)c(C(=O)Nc4cccc(Cl)c4)sc3nc2C)cc1 (stereo not drawn)
inactive: T-47D breast 42.2% | BT-549 breast 38.3% | SW-620 colon 27.1% | MCF7 breast 15.1% | HCT-116 colon 10.3%
active: MDA-MB-435 melanoma 0.877% | HCC-2998 colon -19.9% | KM12 colon 9.91%

COc1ccc(Cn2cc(C(=O)N=Nc3c(O)[nH]c4c(Cl)cccc34)nn2)cc1
inactive: T-47D breast 100% | BT-549 breast 111% | MDA-MB-435 melanoma 101% | SW-620 colon 99.7% | MCF7 breast 84.3% | HCT-116 colon 91.6% | HCC-2998 colon 99.3% | KM12 colon 107%

O=C1CC2C=CCN2C=C1NC(=O)C1CCCCC1 (stereo not drawn)
inactive: T-47D breast 84% | BT-549 breast 117% | MDA-MB-435 melanoma 102% | SW-620 colon 107% | MCF7 breast 92.3% | HCT-116 colon 94.8% | HCC-2998 colon 88.3% | KM12 colon 96.1%

COc1ccc2cc(-c3cnc4nonc4n3)ccc2c1
inactive: T-47D breast 15.5% | BT-549 breast 56.3% | SW-620 colon 26.9% | MCF7 breast 15.7% | HCT-116 colon 18.3% | HCC-2998 colon 59.3% | KM12 colon 23.1%
active: MDA-MB-435 melanoma -14.9%

COc1ccc(/C=C/C(=O)c2ccc(Nc3nc(Nc4ccc(F)cc4)nc(Nc4ccc(Cl)cc4)n3)cc2)cc1
inactive: T-47D breast 67.3% | BT-549 breast 116% | MDA-MB-435 melanoma 97.3% | SW-620 colon 104% | MCF7 breast 72.2% | HCT-116 colon 91.8% | HCC-2998 colon 51.3% | KM12 colon 166%

CCn1cc(C(=O)N/N=C/c2ccc(Br)cc2)c(=O)c2cc(F)c(N3CCNC(C)C3)c(F)c21 (stereo not drawn)
inactive: T-47D breast 64.1% | BT-549 breast 91.7% | MDA-MB-435 melanoma 16.7% | HCT-116 colon 67.7% | HCC-2998 colon 25.9% | KM12 colon 47.9%
active: SW-620 colon -74.1% | MCF7 breast -77.3%

Cc1nc2sc(C(=O)Nc3ccccc3)c(N)c2cc1C(=O)/C=C/c1ccccc1
active: T-47D breast 1.62% | BT-549 breast -7.07% | MDA-MB-435 melanoma -38.2% | SW-620 colon -37.6% | MCF7 breast 3.7% | HCT-116 colon -66.9% | HCC-2998 colon -80.5% | KM12 colon -42.1%

CC1(C)CCC(S(=O)(=O)c2ccc3c(c2)/C(=N\O)c2cc(S(=O)(=O)N4CCN(c5ccc(F)cc5O)CC4)ccc2-3)CC1
active: T-47D breast -90.6% | BT-549 breast -86.7% | MDA-MB-435 melanoma -92.3% | SW-620 colon -81.5% | MCF7 breast -67.9% | HCT-116 colon -96.6% | HCC-2998 colon -92.1% | KM12 colon -90.3%

Cc1ccc(-c2csc(NC(=O)N3CCN(c4cc5c(cc4F)c(=O)c(C(=O)O)cn5C4CC4)CC3)n2)cc1
active: BT-549 breast 3.9% | MCF7 breast 6.05%
inactive: T-47D breast 11.5% | MDA-MB-435 melanoma 17.6% | SW-620 colon 27.2% | HCT-116 colon 11.4% | HCC-2998 colon 32.9% | KM12 colon 11.4%

C/C(C=O)=C\c1ccc2c(c1)OCO2
inactive: T-47D breast 117% | BT-549 breast 114% | MDA-MB-435 melanoma 107% | SW-620 colon 118% | MCF7 breast 102% | HCT-116 colon 108% | HCC-2998 colon 108% | KM12 colon 110%

COC(=O)c1c2c(c(C)[n+]([O-])c1C)C(=O)C=CC2=O
active: T-47D breast -12.6% | BT-549 breast -90.3% | MDA-MB-435 melanoma -61.4% | SW-620 colon -19.5% | MCF7 breast -59.4% | HCT-116 colon -14% | HCC-2998 colon -61.3% | KM12 colon 4.57%

CCCCCCC(CCCC)COC(=O)c1ccc(Cl)cc1 (stereo not drawn)
inactive: T-47D breast 103% | BT-549 breast 107% | MDA-MB-435 melanoma 107% | SW-620 colon 109% | MCF7 breast 101% | HCT-116 colon 104% | HCC-2998 colon 121% | KM12 colon 108%

O=C1Nc2ccccc2C2c3cccn3-c3ccccc3N12 (stereo not drawn)
active: MDA-MB-435 melanoma 7.5%
inactive: T-47D breast 76% | BT-549 breast 82.7% | SW-620 colon 49.6% | MCF7 breast 60.1% | HCT-116 colon 78.2% | HCC-2998 colon 77.2% | KM12 colon 62.3%

COc1ccccc1-n1c(-c2cc(O)ccc2C)cn2c3c(=O)[nH]c(=O)n(C)c3nc12
inactive: T-47D breast 87.8% | BT-549 breast 100% | MDA-MB-435 melanoma 104% | SW-620 colon 106% | MCF7 breast 84.1% | HCT-116 colon 86.5% | HCC-2998 colon 98.6% | KM12 colon 108%

O=C(O)CCCn1c(SCc2c(Cl)cccc2Cl)nc2ccsc2c1=O
active: MDA-MB-435 melanoma -58.4%
inactive: T-47D breast 35.5% | BT-549 breast 34.2% | SW-620 colon 15.1% | MCF7 breast 20.6% | HCT-116 colon 18.8% | HCC-2998 colon 29.6% | KM12 colon 18.3%
